This is part of a sample that, as a whole, favours compounds with a hit. Of some 83,000 tested, about 20% had one in any assay.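 The endpoint reported here, percent growth, reads 100 for growth as untreated, 0 for no net growth and -100 for all cells dead.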 A number with no mark means an inactive call. The source made the active and inactive calls.
Tested on: OVCAR-5 ovarian
Test: NCI-60 one-dose screen, 48 h (100 = growth as untreated, 0 = no growth, -100 = all killed)
Conditions: 10 µM
Experimental: Growth inhibition of the OVCAR-5 human tumor cell line is measured as a screen for anti-cancer activity. Cells are grown in 96 well plates and exposed to the test compound for 48 hours. Compounds are tested at a single concentration, which is 10^-5 M for most compounds. The reported endpoint is percent growth (GI% or GIPRCNT), where numbers from 0 - 100% represent growth inhibition, and numbers from -100% - 0 represent cell death. For example, a value of 40 represents 60% growth inhibition. A value of 0 means no net growth occurred over the course of the experiment. A value of -40 indicates 40% of cells at the beginning of the experiment died by the end of the experiment. A value of -100 means all cells are dead at the end of the experiment.
NCI-60 Human Tumor Cell Lines Screen was performed using the standard one-dose NCI protocol, which is described in more detail at https://dtp.cancer.gov/discovery_development/nci-60/default.htm.
Compounds with GIPRCNT values below 10 were considered active. Activity score was based on GIPRCNT using the following formula: […]
Score is 0 for GIPRCNT values of 100 or above, 50 for GIPRCNT values of 0, and 100 for GIPRCNT values of -100.

Which growth does the source give for CCOP(=O)(OCC)O[C@H]1CCC(=O)[C@@H]2[C@H]1[C@H]1C[C@@H]3[C@@]4(C)CCCC(C)(C(=O)OC)[C@@H]4CC[C@@]23C=C1C(C)C (stereo not given in full) here?
Its growth is 92.7%.

For Cc1ccc([N+](=O)[O-])c(C(=O)Nc2ccc(-c3ccc4c(c3)NC(=O)/C4=C\c3ccc[nH]3)cc2)c1, which growth is on record?
The growth was 55%.

For CN1C(=O)/C(=C/c2ccc3ncsc3c2)NC1=NC12CC3CC(CC(O)(C3)C1)C2, which growth is on record?
Its growth is 7.24% (active).

How did the growth turn out when COc1ccc(CN2[C@H](C(=O)NCCCCCCC(=O)NO)Cc3c([nH]c4ccccc34)[C@H]2C2CC2)cc1 was run?
The growth was -21.2% (active).

O=c1cc(-c2ccccc2)oc2cc(OCCCNCc3ccccc3)cc(O)c12 was tested. Which growth did it give?
The growth was 75.5%.

Which growth does the source give for O=S(=O)(c1ccc(Cl)cc1)c1nc(-c2ccccc2)oc1S(=O)(=O)c1ccc(Cl)cc1 here?
Its growth is 101%.

Which growth does the source give for CC1CC(c2ccc(N(C)C)cc2)=NN1c1nc(O)c(C2=c3cc(Br)ccc3=NC2=O)s1 (stereo not given) here?
The growth was 123%.

With N#Cc1c(NC(=O)c2ccc(C(F)(F)F)cc2C(F)(F)F)sc2c1CCC(=O)C2 as the molecule, how does the growth read?
The growth was -62.3% (active).

Which growth does the source give for COc1ccc2[nH]c(=O)c(CSc3ccc(Nc4nccc(-c5ccc(Cl)cc5)n4)cc3)cc2c1 here?
Its growth is 96.6%.

For COc1ccc(C=CC(=O)c2ccc(-n3c(C)nc4c(cnn4-c4ccccc4)c3=O)cc2)cc1, which growth is on record?
The growth was 111%.

For O=C(N=Nc1c(O)[nH]c2ccc(Br)cc12)c1ccc2nc(-c3ccccc3)[nH]c2c1, which growth is on record?
The growth was -5.18% (active).

How did the growth turn out when CC(=O)c1ccc(NC(=O)NCn2c(=O)[nH]c3ccccc3c2=O)cc1 was run?
The growth was 107%.

How did the growth turn out when COc1ccc(-c2c(N)c(=O)n(C)c3ccccc23)cc1 was run?
The growth was 76.7%.

For COc1cc(/C=C/C(=O)c2ccc(F)cc2)ccc1Oc1nc(Nc2ccc(F)cc2)nc(N(C)C)n1, which growth is on record?
Its growth is 93.1%.

Which growth does the source give for COc1ccc2nc(Cl)c(-c3cc(-c4ccccc4)nc(N)n3)cc2c1 here?
The growth was 51.4%.

Nc1nc2c(F)c(F)c(F)c(F)c2s1 was tested. Which growth did it give?
The growth was 104%.

Which growth does the source give for Nc1n[nH]c2cccc(C#Cc3cccc(NC(=O)Nc4cc(C(F)(F)F)cc(C(F)(F)F)c4)c3)c12 here?
Its growth is -46% (active).

With CN(C)c1cccc2c(S(=O)(=O)Nc3cccc(-c4csc(NC(=O)CCCCCN5CCN(c6cc7c(cc6F)C(=O)N(C6CCC(=O)NC6=O)C7=O)CC5)n4)c3)cccc12 (stereo not given) as the molecule, how does the growth read?
The growth was 105%.

How did the growth turn out when COc1ccc(N2N=C(c3ccc4c(c3)OCCO4)CC2c2cccc(NC(=O)CCCNS(=O)(=O)c3ccc(F)cc3)c2)cc1 (stereo not given) was run?
The growth was 89%.

CC1(C)CC[C@]2(C(=O)Nc3ccccc3)CC[C@]3(C)C(=CC[C@@H]4[C@@]5(C)CC[C@H](N)C(C)(C)[C@@H]5CC[C@]43C)[C@H]2C1 was tested. Which growth did it give?
The growth was 84.4%.

How did the growth turn out when CC(=O)c1ccc(Nc2nc(SC(C)C)nc(-c3ccccc3)c2C#N)cc1 was run?
Its growth is 55.8%.

How did the growth turn out when OCCNc1oc(-c2ccccc2)nc1[P+](c1ccccc1)(c1ccccc1)c1ccccc1 was run?
Its growth is 31.2%.

How did the growth turn out when CCCS(=O)(=O)c1oc(-c2ccc(F)cc2)nc1S(=O)(=O)c1ccc(F)cc1 was run?
The growth was -68.3% (active).

Which growth does the source give for COc1ccc(-c2nc(-c3ccccc3)c(-c3ccccc3)n2-c2ccc(S(=O)(=O)Nc3ncccn3)cc2)cc1OC here?
The growth was 82.8%.

O=S(=O)(Nc1ncccn1)c1ccc(-n2c(-c3ccc(Br)cc3)nc(-c3ccccc3)c2-c2ccccc2)cc1 was tested. Which growth did it give?
The growth was 70.5%.

How did the growth turn out when Cc1ccc(NC(=O)NCn2c(=O)[nH]c3ccccc3c2=O)cc1 was run?
The growth was 94.2%.

For COc1ccc(C(=O)/C=C/c2cc(F)cc(C(F)(F)F)c2)cc1S(N)(=O)=O, which growth is on record?
Its growth is -59.9% (active).

Which growth does the source give for COc1ccc([C@H]2C(C(=O)c3ccc(Cl)cc3)C3(N[C@@H]2c2ccccc2)C(=O)Nc2ccc(Br)cc23)cc1 (stereo not given in full) here?
The growth was -20% (active).

Which growth does the source give for CN(CCF)c1ccc(/C=C/C(=O)c2ccc(N)cc2O)cc1 here?
Its growth is 90%.

With O=C(Nc1cccc(C(F)(F)F)c1)c1cncc(C#Cc2cnc3ccc(N4CCOCC4)nn23)c1 as the molecule, how does the growth read?
The growth was 1.83% (active).

How did the growth turn out when Cc1ccc(/C(N)=N/c2sc(-c3ccccc3)nc2-c2ccccc2)cc1 was run?
The growth was 84.1%.

Which growth does the source give for C[C@H]1[C@H](C)CC[C@]2(COC(=O)CCC(=O)NCC#CCN3CCNCC3)CC[C@]3(C)C(=CC[C@@H]4[C@@]5(C)CCCNC(C)(C)[C@@H]5CC[C@]43C)[C@H]12 here?
The growth was 53.8%.

CCCCSc1nc(Nc2ccc(/C(C)=N/NC(N)=S)cc2)c(C#N)c(-c2ccc(F)cc2)n1 was tested. Which growth did it give?
The growth was 64.4%.

With COc1ccc(C(=O)/C=C/c2cc(C(F)(F)F)cc(C(F)(F)F)c2)cc1S(N)(=O)=O as the molecule, how does the growth read?
Its growth is -93.6% (active).

With Cc1ccc2nc(-c3ccc(-c4nnc(SCC(=O)Nc5ccc(Cl)cc5)o4)cc3)[nH]c2c1 as the molecule, how does the growth read?
The growth was 63.1%.

Which growth does the source give for CC(=O)Nc1ccc(-c2cn(-c3cccc(C(=O)Nc4cc(C(F)(F)F)cc(C(F)(F)F)c4)c3)nn2)cn1 here?
Its growth is -10.6% (active).

With O=c1oc2ccc(-c3ccc(F)cc3F)cc2c(=O)n1-c1ccc(F)c(Cl)c1 as the molecule, how does the growth read?
Its growth is -5.91% (active).

O=C(Cn1nc(-c2ccccc2)ccc1=O)NN1C(=O)c2ccccc2C1=O was tested. Which growth did it give?
Its growth is 120%.

For CC(=O)Nc1nc(-c2ccc(N3CCN(C)CC3)c(NS(=O)(=O)c3ccc(C(F)(F)F)cc3)c2)cs1, which growth is on record?
Its growth is 44.8%.

Which growth does the source give for CC(=O)NS(=O)(=O)c1ccc(NC(=O)CSC2=NC(c3ccccc3)C(C(C)=O)=C(C)N2)cc1 (stereo not given) here?
Its growth is 104%.

Source: PubChem BioAssay (NCI)
